An excerpt weighted towards active compounds, which were near 7.8% of everything screened.
VACV Venus inh: inhibitors of vaccinia virus (Venus reporter). Vaccinia virus Venus reporter expression, fluorescence. Potency, µM (doses to about 36.5 µM), without a hit: at the top dose activity change, negative = inhibition, actives largely listed as inhibitors. AID 720580. 0.46% of 330,000 active; calls by dose curve; tested in A549 cells; note: potency is the fitted concentration of half-maximal effect; nearly all actives have a fitted effect of over 30% in size
Lassa entry inh: inhibitors of Lassa virus binding or cell entry. Potency, µM (highest dose often 37.9 µM), for the others: at the top dose activity change, negative = inhibition, hits mostly inhibitors. Lassa virus pseudotype entry inhibition, cell reporter. 1.2% of 300,000 active; calls by dose curve; tested in HEK293 cells; note: potency is the fitted concentration of half-maximal effect; nearly all actives have a fitted effect of over 50% in size
Marburg entry inh: Marburg virus entry inhibition | 1.8% of 300,000 active | Potency, µM (titrated, usually from 37.8 µM), without a hit: at the top dose activity change, negative = inhibition, hits mostly inhibitors | Marburg virus pseudotyped entry inhibition, cell reporter | AID 540276; calls by dose curve; tested in HEK293 cells; note: potency is the fitted concentration of half-maximal effect
HCMV antiviral: human cytomegalovirus inhibition; 4.5% of 410,000 active; HFF cells, HCMV-luciferase reporter, 72 h; active compounds read low; AID 1259415; activity change, negative = inhibition, % at 57.5 µM; in the data active = activity change below about -60%; inconclusive = no clear call, values can overlap the other calls; inactive = above about -39%
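Luciferase read-out from HCMV-luciferase-infected HFFs (MOI 1 PFU/cell) 72 h post infection at 37C; compounds added after 16 h cell attachment; activity normalized between buffer-only basal and Salinomycin (10uM) inhibitor controls.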
VACV mCherry inh: inhibitors of vaccinia virus infection (mCherry reporter signal) | Vaccinia virus mCherry reporter infection, fluorescence | Potency, µM (series often up to 36.5 µM), inactives show at the top dose activity change, negative = inhibition, hits mostly inhibitors | 0.63% of 310,000 active | AID 720579; calls by dose curve; tested in A549 cells; note: potency is the fitted concentration of half-maximal effect; nearly all actives have a fitted effect of over 35% in size
HCV inh: inhibitors of hepatitis C virus infection. Potency, µM (titrated, usually from 41.8 µM), inactives show top-dose activity change, negative = inhibition, actives largely listed as inhibitors. Huh7.5.1 HCVcc-Cre infection, luciferase reporter, 44 h. AID 651820. 3.4% of 340,000 active; active = well fitted inhibition curve with a large enough effect; inconclusive = small, poorly fitted or top-dose-only effect, or another doubt; inactive = no such curve, though single readings can be large or run the other way; note: potency is the fitted concentration of half-maximal effect
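Cells (1,000/well) were plated 4 h before compound, then infected with HCVcc-Cre virus (~0.5 moi). After 44 h further culture, infection was read as luciferase luminescence following a 15 min substrate incubation at room temperature.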
* hit, by the source's call; i = inactive; ? = inconclusive; nt = not tested or not shown; + = active, no number; [ ] = remark or other dose. % is set by controls: 0 for no effect and ±100 for the full control effect.

SMILES	VACV Venus inh	Lassa entry inh	Marburg entry inh	HCMV antiviral	VACV mCherry inh	HCV inh
O=S(=O)(c1ccc(NC(=S)N/N=C/c2ccc(Oc3ccccc3)cc2)cc1)N1CCOCC1	-16%	-2%[46.1 µM]	-2%[46.1 µM]	-2	-22%	-16%
Cc1ccc(CNC(=O)c2c(-c3ccccc3F)noc2C)o1	-9%	4%[46.1 µM]	nt	-4	-14%	nt
CC(C)(C)C1CCc2nc(NC(=O)COc3ccccc3[N+](=O)[O-])sc2C1 (stereo not given)	1%	-22%[46.1 µM]	28%[46.1 µM]	-91*	i	nt
CC1=C(C(=O)OC2CCCCCCC2)C(c2ccc(O)cc2)NC(=O)N1 (stereo not given)	-19%	2.6µM*	0%	-38	-23%	21%
O=C(NCCN1Cc2ccccc2OC(c2ccsc2)C1)c1cncs1 (stereo not given)	-5%	nt	nt	nt	-11%	nt
Cc1ccc(C(C)C)c(OCC(=O)NC(=S)Nc2ccccc2N2CCOCC2)c1	0%	-26%	-14%	126	-14%	nt
Clc1cccc(N2CCN(c3ncnc4c3nc3n4CCCC3)CC2)c1	-10%	4%[46.1 µM]	?	53	-21%	nt
CC(C)CCn1c(COc2ccccc2)n[nH]c1=S	7%	6%[46.1 µM]	1%[46.1 µM]	-62*	i	29%
CCN(c1ccc(NC(=O)c2ccc(N3CCCC3=O)cc2)cc1)C(C)C	-13%	?	?	-70*	-29%	?
O=C(Cc1cccs1)Nc1nc(-c2ccc(F)c(F)c2)cs1	-8%	?	-1%[46.1 µM]	16	?	?
Cc1cc(NO)c(C(C)C)cc1N=O	-22%	15%	-27%	-65*	?	?
CCOc1ccc(NC(=O)N2CC3CCCN3c3ccccc32)cc1 (stereo not given)	-20%	-29%[46.1 µM]	nt	-11	-3%	nt
Cc1ccc(NC(=O)c2nn(C34CC5CC(CC(C5)C3)C4)cc2[N+](=O)[O-])cc1	nt	-18%	?	-76*	nt	?
O=C(Nc1cccnc1)c1ccc(S(=O)(=O)c2ccc(Cl)cc2)cc1	-20%	?	?	-86*	-14%	?
CCc1ccc(NC(=O)C2CCN(S(=O)(=O)c3ccc4c(c3)CC(C)N4C(C)=O)CC2)cc1 (stereo not given)	?	nt	nt	-93*	-11%	2.8µM*
CSCc1ccc(C(=O)N2CCC(N3CCC(C(=O)NC(C)C)CC3)CC2)o1	-2%	4%	-17%	-64*	-13%	-9%
COc1ccccc1NC(=S)N(CCN1CCOCC1)Cc1ccccc1F	-13%	?	?	-61*	-13%	9%
CC(C)c1c(C(=O)NCc2cccnc2)cnn1-c1nccc(-c2ccccc2F)n1	-23%	nt	nt	nt	-27%	nt
COc1ccc(Nc2nccc3[nH]c(-c4cccc(F)c4)cc23)cc1OC	nt	nt	nt	-36	nt	nt
NC(Cc1ccc(C(F)(F)F)cc1)c1csc(NC(=O)Nc2ccccc2Oc2ccccc2)n1 (stereo not given)	?	nt	nt	-102*	-19%	nt
CN1CCCN=C1COC(=O)[C@@](O)(c1ccccc1)C1CCCCC1	nt	nt	-6%	nt	nt	nt
O=C(CSc1nc(=O)n(CCN2CCOCC2)c2c1CCC2)Nc1ccc(OC(F)(F)F)cc1	-11%	-6%	-24%[46.1 µM]	-60*	?	?
O=C(c1cccc(S(=O)(=O)N2CCCC2)c1)N1CCN(c2ccccc2)CC1	-24%	47%[14.3 µM]	?	-16	?	?
Cc1sc2nc(SCC(=O)C(C)(C)C)n(Cc3ccco3)c(=O)c2c1C	nt	8.2µM*	?	-98*	nt	?
CCCC/C(C)=N/NC(=O)CN(c1ccc(Br)cc1)S(=O)(=O)c1ccccc1	-11%	2%	6%	-16	-2%	12%
SMILES	VACV Venus inh	Lassa entry inh	Marburg entry inh	HCMV antiviral	VACV mCherry inh	HCV inh
C[N+]1(C)CC(O)[C@H](C(=O)[O-])C1 (stereo not given in full)	-1%	nt	nt	nt	-16%	nt
COc1cc2ccccc2cc1C(=O)NC(=S)Nc1nnn(C)n1	-7%	0%	-2%	-25	-16%	-7%
Cn1nnc(NC(=S)NC(=O)c2cc(Cl)ccc2Cl)n1	nt	nt	nt	+	nt	21%
Cc1nn(Cc2ccc(F)cc2)c2sc(C(=O)Nc3ccc(N4CCOCC4)cc3N3CCOCC3)cc12	?	?	?	-67*	?	?
CCOc1ccc(NC(=O)CN2C(=O)C(c3ccccc3)=NC23CCCCCC3)cc1	-11%	19%[46.1 µM]	?	19	-2%	nt
CCC1=Nc2cc(C(=O)NCCc3ccccc3)ccc2Sc2ccc(Cl)cc21	-28%	?	-14%[46.1 µM]	4	-25%	nt
CCOc1cccc(C2C=C(c3ccc4c(c3)OCO4)NC(c3ccc(Cl)cc3)N2)c1O (stereo not given)	-21%	nt	nt	nt	-9%	nt

Screening data: PubChem, National Center for Advancing Translational Sciences (NCATS)
